# CHX counter – counter-screen for Shiga toxin inhibitors: cycloheximide protein synthesis inhibition | cell reporter, cycloheximide protein synthesis inhibition counterscreen | max response, % | actives 12% (n = 300,000); in the data active means max response mostly above about 13%, no sharp cut-off; inactive means mostly below about 14%; further: read at 38.3 µM for the half of the compounds with a filed dose; 0% is about no effect
# Pf growth 96h – P. falciparum growth inhibition at 96 hours | P. falciparum luciferase reporter growth, 96 h | Potency, µM (series often up to 28.7 µM), without a hit: at the top dose activity change, negative = inhibition, actives largely listed as inhibitors | actives 6.9% (n = 320,000); further: potency means the concentration at half of the fitted maximal effect; on the % scale 0 is the no-effect control and ±100 the full control effect
#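 Parasite growth measured via integrated firefly luciferase reporter in P. falciparum. Infected erythrocytes at 2% hematocrit, 0.05% parasitemia final were treated 96 hours at 37 C under 5% CO2, and luminescence was read.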
# HCV inhibitor – inhibitors of hepatitis C virus infection. Huh7.5.1 HCVcc-Cre infection, luciferase reporter, 44 h. Potency, µM (titrated, usually from 41.8 µM), inactives show at the highest dose activity change, negative = inhibition, most hits filed as inhibitors. actives 3.4% (n = 340,000); further: potency means the concentration at half of the fitted maximal effect; on the % scale 0 is the no-effect control and ±100 the full control effect
#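 Seed cells (1,000/well) for 4 h; treat with compound and infect with HCVcc-Cre, moi about 0.5. Incubate 44 h, then detect luciferase activity.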
# HCMV antiviral – blocks human cytomegalovirus replication; HFF cells, HCMV-luciferase reporter, 72 h; active compounds read low; activity change, negative = inhibition, % at 57.5 µM; actives 4.5% (n = 410,000); AID 1259415; in the data active means activity change below about -60%; inconclusive means no clear call, values can overlap the other calls; inactive means above about -39%; further: on the % scale 0 is the no-effect control and ±100 the full control effect
#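 Cell-based, HFFs, 1000 cells/well, 16 h 37C; cpds in DMSO + HCMV-luc, MOI 1 PFU/cell; 72 h 37C; OneGlo luminescence after 5 min RT; norm. to buffer vs Salinomycin 10uM.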
# Pf growth 48h – inhibits P. falciparum growth in the first generation, 48 h | AID 504832 | P. falciparum luciferase growth in erythrocytes, 48 h | actives 5.9% (n = 310,000) | Potency, µM (doses to about 28.7 µM), without a hit: top-dose activity change, negative = inhibition, most hits filed as inhibitors; further: potency means the concentration at half of the fitted maximal effect; on the % scale 0 is the no-effect control and ±100 the full control effect
#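 Firefly luciferase activity from engineered P. falciparum reports growth; inhibitors lower the luminescent signal. Cultures contained 2% hematocrit erythrocytes at 0.1% final parasitemia.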
# Shiga inhibitor – blocks Shiga toxin action in Vero cells. actives 9.2% (n = 290,000). AID 2315. Vero cells, Shiga toxin protein synthesis inhibition reporter. inhibition, % at 38.7 µM; in the data active means inhibition mostly above about 28%, no sharp cut-off; inactive means mostly below about 43%; further: 0% is about no effect
# Starred values were filed as active, the others as inactive; i = inactive; ? = inconclusive; . = no result given; [ ] = dose if it differs, or a comment. In the library only some 21% were active in any assay of this set; here they are far more common. Unless noted, the call rests on the fitted dose curve; in most records, active means well fitted inhibition curve with a large enough effect; inconclusive means small, poorly fitted or top-dose-only effect, or another doubt; inactive means no such curve, though single readings can be large or run the other way.
SMILES,CHX counter,Pf growth 96h,HCV inhibitor,HCMV antiviral,Pf growth 48h,Shiga inhibitor
CC(/C=N/NC(=O)c1cc(-c2ccccc2)nc2ccccc12)=C\c1ccco1,-2,?,-24%,-24,-22%,-3
CCCCC(CC)C(=O)Nc1ccc(Nc2ccccc2)cc1 (stereo not drawn),4,?,?,?,?,-7
CCC(=O)Nc1ccc(Cl)c(NC(=O)c2ccccc2OC)c1,11,18%,-7%,-62*,19%[5.75 µM],-1
COc1cc(=O)n(C)c2c(OCC(O)C(C)(C)O)cccc12 (stereo not drawn),.,44%,5%,-2,35%,.
CC1CCN(S(=O)(=O)c2cc(C(=O)Nc3ccc(Br)cc3F)n(C)c2)CC1,.,.,.,-13,.,.
Cc1ccc(CNc2nc(NCC3CC3)nc3ccsc23)c(C)c1,.,.,.,-77*,.,.
Cc1ccc(-c2c(C(=O)N/N=C/c3ccc4c(c3)OCO4)nnn2-c2nonc2N)cc1,-4,?,-21%,?,?,-11
CC(C)C(=O)Nc1ccc(-c2nc3ncccc3o2)cc1,29*,?,-5%,-38,166%,41*
Cc1cc(C)c2nc(N3C(=O)C(O)=C(C(=O)c4ccco4)C3c3cccc(O)c3)sc2c1 (stereo not drawn),.,-30%,?,0,?,.
CCOC(=O)COn1c(-c2cccc(Cl)c2)nc2ccc([N+](=O)[O-])cc21,76*,159%,-29%,-8,24%,63*
COc1ccccc1CNC(=O)c1ccccc1C(=O)NC(C)(C)C(=O)NCc1ccccc1OC,-6,13µM*,13%,-25,2%,-10
CN(C)c1nc(NCc2ccccc2)nc(SCC(=O)Nc2ccc(Cl)c(Cl)c2)n1,0,12µM*,?,-9,10µM*,-4
Cc1cc(=O)oc2c3c(cc(OCC(=O)Nc4cccnc4)c12)OC(C)(C)CC3,-6,1.3µM*,?,2,-24%,-5
Cc1cc(NO)nc(-c2ccc(Br)cc2)n1,47*,.,?,103,?,109*
COC(=O)c1cc2c(s1)-c1cc(F)ccc1OC2,12,67%,13%,-66*,34%,7
CN(C(=O)c1coc(=O)c2ccccc12)c1ccccc1Cl,-3,-13%,22%,-38,7%,-6
COc1ccc(-c2cc(=O)c3ccccc3[nH]2)cc1,18,?,5%[8.37 µM],17,?,7
Cc1ccc(NC(NC(=O)c2cccnc2)C(Cl)(Cl)Cl)cc1 (stereo not drawn),1,13µM*,2%,10,-22%,-9
CC1CC(C)CN(CC(O)COCc2ccccc2)C1 (stereo not drawn),-5,-20%,20%,4,-5%,1
CCOC(=O)c1ccc(N2C=C(C(=O)OC)C(c3cccc(O)c3)C(C(=O)OC)=C2)cc1,-3,12%,-23%,0,3%[0.00184 µM],3
O=C(C1CC1)N1CCC(C(O)(c2ccccc2)c2ccccc2)CC1,-2,.,2%,27,-7%,-15
COc1ccc(N2CCN(S(=O)(=O)c3cn(C)cn3)CC2)cc1,-3,3%,0%,-33,25%,9
CCOC(=O)c1ccccc1NC(=O)c1cc2c(s1)-c1ccccc1SC2,.,.,.,17,.,.
Cc1ccc(OCCC(=O)N(Cc2ccccc2)c2c(N)n(Cc3ccccc3)c(=O)[nH]c2=O)cc1,.,-5%,11µM*,-81*,?,.
COc1ccccc1C(=O)COC(=O)c1ccc(-n2cnnn2)cc1,.,?,10µM*,-18,2%,.
SMILES,CHX counter,Pf growth 96h,HCV inhibitor,HCMV antiviral,Pf growth 48h,Shiga inhibitor
O=c1[nH]c(C2CCN(S(=O)(=O)c3ccc([N+](=O)[O-])cc3)CC2)nc2c1nnn2Cc1ccccc1,-6,0.15µM*,10%,-20,5.2µM*,-3
COc1ccc(-c2ccc([C@H]3[C@H]4C=CC[C@@H](C)[C@@H]4C(=O)N3Cc3ccccc3)c(F)c2)cc1OC,1,?,-17%[8.37 µM],4,?,-7
CCCCN1CC(O)C(O)C(O)C1CO (stereo not drawn),.,?,.,.,3%,.
CCOc1ncccc1C(=O)OCc1ccc(C(=O)OC)cc1,81*,99%,?,23,61%,98*
Cc1cccc(Cn2c(SCC(=O)Nc3ccccc3)nc3c2c(=O)[nH]c(=O)n3C)c1,-1,?,25µM*,23,?,-2
O=P(O)(O)OC[C@H]1O[C@](O)(COP(=O)(O)O)[C@@H](O)[C@@H]1O,.,15%,.,.,7%,.
Cc1onc(-c2ccccc2Cl)c1C(=O)NCC(=O)O,-3,?,10%,24,2%,13
Cc1cccc(-c2cc3nc(C)cc(NCCCN(C)C)n3n2)c1,-2,379%,2.5µM*,91,10µM*,-12
CCc1ccc(Nc2nnc(SCC(=O)N(C)CC(=O)Nc3ccccc3CC)s2)cc1,28*,0%,?,21,-2%,26
CCc1ccc(-c2nc(CN3CCC(C(=O)NCCc4ccc(Cl)cc4)CC3)c(C)o2)cc1,.,.,.,7,.,.
COc1cccc(CNn2c(-c3cccc(C)c3)nc3ccccc3c2=O)c1,19*,9.3µM*,?,-73*,.,24
CCCNC(=O)N1N=C(c2ccc(N)cc2)c2cc3c(cc2C1C)OCO3 (stereo not drawn),-2,.,.,.,.,-4
O=C(Nc1cccc(O)c1)C(=O)Nc1ccccn1,16*,i,8%,41,50%,27
COc1ccc(NC(=O)CNCCC2=CCCCC2)cc1,11,.,-21%,-22,0%,19
CCOC(=O)c1oc2cccc(O)c2c1CN(Cc1ccccc1)C(C)=O,-5,?,?,-4,-23%,-3
COc1cc(C(=O)Oc2ccccc2/C=N/NC(=O)c2ccc(C)cc2)cc(OC)c1OC,87*,?,7.9µM*,-99*,?,118*
O=c1cc(-c2cccc(F)c2)[nH]c2cc(Cl)ccc12,-4,.,.,.,.,i
O=C(NC1CCCCCC1)c1ccc(Cl)c(S(=O)(=O)N2CCOCC2)c1,1,-26%,-18%,23,?,-3
Cc1nc2cc(NC(=O)Nc3cccc([N+](=O)[O-])c3)ccc2n1C,46*,-24%,?,105,-54%,.
Cc1ccc(NC(=S)N2CCC(NC(=O)c3ccco3)CC2)cc1C,-2,1%,-6%,-8,-17%,23
NC(=S)Nc1cc2ccccc2c2ccccc12,2,?,?,-72*,46%,-2
Cc1ccc2[nH]c3c(NCCCN4CCCC4=O)ncnc3c2c1,31*,?,14%,-6,?,71*
Cc1cc(C)c2nc(NC(=O)c3ccc(S(=O)(=O)N4CCC(C)CC4)cc3)sc2c1,.,.,.,-3,.,.
CCOc1ccc(Nc2sc(C(=O)c3cccc(OC)c3)c(N)c2S(=O)(=O)c2ccccc2)cc1,.,.,.,21,.,.

# Bioassay records (PubChem BioAssay)
